Compound activity as filed in PubChem.
Pf growth 96h = inhibits malaria parasite growth, 96 h; P. falciparum luciferase reporter growth, 96 h; Potency, µM (doses to about 28.7 µM), inactives show at the top dose activity change, negative = inhibition, usual class: inhibitors; 320,000 tested, 6.9% active; further: on the % scale 0 is the no-effect control and ±100 the full control effect
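P. falciparum expressing integrated firefly luciferase grown in erythrocytes (2% hematocrit, 0.05% parasitemia final) with compounds for 96 hours at 37 C, 5% CO2. Growth inhibition read as loss of luminescence after adding luciferase detection reagent.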
Pf growth 48h = inhibits P. falciparum growth in the first generation, 48 h; AID 504832; Potency, µM (doses to about 28.7 µM), for the others: at the top dose activity change, negative = inhibition, actives largely listed as inhibitors; P. falciparum luciferase growth in erythrocytes, 48 h; 310,000 tested, 5.9% active; further: on the % scale 0 is the no-effect control and ±100 the full control effect
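In quantitative HTS format, infected erythrocytes bearing luciferase-reporter parasites were treated for a single generation at 37 C. Luminescence after adding detection reagent served as the growth measure.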
Sm TGR inh = blocks Schistosoma mansoni thioredoxin glutathione reductase | Q962Y6 | purified TGR, DTNB reduction, TNB absorbance 405 nm | Potency, µM (doses to about 114 µM), without a hit: top-dose activity change, negative = inhibition, actives largely listed as inhibitors | 360,000 tested, 3% active | AID 485364; further: on the % scale 0 is the no-effect control and ±100 the full control effect; nearly all actives have a fitted effect of over 60% in size
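First, TGR (20 nM dispensed) and NADPH were mixed with compound. Second, a 15 min room-temperature incubation followed. Third, further NADPH and then DTNB were added to start the reaction. Finally, TNB absorbance was monitored kinetically.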
SARS PLP yeast = inhibitors of SARS-CoV papain-like protease in yeast | S. cerevisiae expressing SARS-CoV PLpro, growth rescue | Potency, µM (doses to about 32.9 µM), for the others: top-dose activity, positive = growth rescue, hits mostly activators | 330,000 tested, 0.19% active; calls by dose curve; further: 0% is about no effect; nearly all actives have a fitted effect of over 55% in size
* = called active by the depositor; u = inconclusive; x = no result shown; [ ] = remark or other dose. Shown are actives, neighbours in structure and some others; about 12% of the full set was active somewhere. Unless noted, the call rests on the fitted dose curve; in most records, active means well fitted curve in the direction sought with a large enough effect; inconclusive means small, poorly fitted or top-dose-only effect, or another doubt; inactive means no such curve, though single readings can be large; an effect the other way counts as inactive or inconclusive. Potency means the concentration at half of the fitted maximal effect.

SMILES	Pf growth 96h	Pf growth 48h	Sm TGR inh	SARS PLP yeast
O=C(CCS(=O)(=O)c1ccc(F)cc1)Nc1nc(-c2ccccn2)cs1	u	u	-19.3%	7.7%
CCOc1ccccc1NC(=O)C1CCCN(S(=O)(=O)c2ccc(-n3cnnn3)cc2)C1 (stereo not drawn)	u	u	9.1%	-1.8%
COC(=O)N=Nc1c(O)[nH]c2ccc(Br)cc12	41.5%	46.5%	1.0%	-2.1%
COc1ccc(-n2nc(C(=O)N(C)c3cc(Cl)ccc3OC)c3c4ccccc4n(C)c3c2=O)cc1	x	x	-7.1%	x
COc1cc(OC)c(NS(=O)(=O)c2cc3c(cc2C)N(C(C)=O)CCO3)cc1Cl	x	x	-1.5%	x
CC1CCC(C(C)C)C(OC(=O)Cn2c(-c3ccc(Br)cc3)[n+](C)c3ccccc32)C1 (stereo not drawn)	u	1.65µM*	-19.2%	-1.3%
COc1cc(C(=O)N/C(=C\c2cn(S(=O)(=O)N(C)C)c3ccccc23)C(=O)NCCCO)cc(OC)c1OC	8.28µM*	u	1.2%	-1.4%
CCOc1ccc(C(NC(C)=O)c2ccc(OC)c(OC)c2)cc1 (stereo not drawn)	1.47µM*	-6.4%	2.4%	10.5%
COc1ccc(C(=O)Nc2nc3c(s2)CCCC3)cc1S(=O)(=O)N1CCCc2ccccc21	10.4µM*	13.1µM*	0.7%	13.7%
C#CCOCCOCCOCCNc1nc(N2CCN(C(=O)CCCCCCCCCCNC(=O)Cn3cc(CCCCCN)nn3)CC2)nc(N2CCN(C(=O)CCCCCCCCCCNC(=O)[C@@H](CCC(=O)O)n3cc(CCCCCN)nn3)CC2)n1	u	13.1µM*	50.1µM*	11.8%
NCc1ccccc1CC(=O)N[C@@H]1C(=O)N2C(C(=O)O)=C(CSc3nnnn3CC(=O)O)CS[C@@H]12	-5.7%[12.8 µM]	-3.1%[12.8 µM]	x	x
CC(=O)Oc1c(C)cc(O)c2ccccc12	u	u	39.8µM*	-4.5%
CC1Sc2ccc(C(=O)NCc3cccc(C(F)(F)F)c3)cc2NC1=O (stereo not drawn)	-27.7%	u	-5.2%	-2.1%
O=C(COc1ccccc1)Nc1cc(C(F)(F)F)ccc1N1CCCC1	-6.2%	u	0.0%	-6.9%
COc1ccc(C2=NOC(C(=O)NCc3ccccc3)C2)cc1 (stereo not drawn)	7.38µM*	u	4.6%	-7.1%
COc1ccc2oc(=O)cc(CN3CCN(C(=O)c4ccccc4)CC3)c2c1	x	x	-4.8%	x
O=C(C[C@@H]1C/C=C\CC[C@@H](Cc2ccc(F)cc2)C(=O)OC[C@@H]2CCCN2C1=O)N[C@H](CO)Cc1ccccc1	x	x	x	1.9%
COc1ccc(CNC(=O)COc2ccc(S(=O)(=O)N3CCCCC3)cc2)cc1	10.6%	u	3.2%	2.8%
CCNC(=S)N=Nc1c(O)[nH]c2ccc([N+](=O)[O-])cc12	6.57µM*	u	7.4%	0.5%
COc1ccc(-c2cc(C(=O)N3CCC3)c3ccccc3n2)cc1OC	-27.0%	u	-3.1%	0.5%
Cc1ccccc1CNC(=O)C(=O)NCCC1CCCCN1S(=O)(=O)c1ccccc1 (stereo not drawn)	u	13.1µM*	0.6%	4.8%
CCCSc1nnc(Sc2nnnn2-c2ccccc2)s1	x	13.1µM*	-4.3%	-11.4%
COC(=O)c1ccc(CSc2nc3c([nH]c4ccccc43)c(=O)n2-c2cccc(Cl)c2)o1	x	x	-2.1%	x
O=C(CC1S/C(=N/N=C/c2cccs2)NC1=O)Nc1ccc(Cl)c(Cl)c1 (stereo not drawn)	u	17.0%	-2.9%	7.8%
Cc1cc(SCC(=O)N/N=C/c2ccccc2C(=O)O)c(C)cc1Br	40.9%	10.1%	5.8%	-1.0%
SMILES	Pf growth 96h	Pf growth 48h	Sm TGR inh	SARS PLP yeast
COc1ccccc1-n1c(SCC(=O)Nc2cccc(C)c2)nc2c(c1=O)SCC2	10.4µM*	x	3.7%	5.5%
CCOC(=O)c1[nH]c2ccc(F)cc2c1NC(=O)CN1CCN(C/C=C/c2ccccc2)CC1	5.86µM*	9.28µM*	-17.5%	3.5%
O=C(OC(C(=O)NCc1cccs1)c1ccccc1Cl)c1ccco1 (stereo not drawn)	-63.6%	27.6%	44.7µM*	1.3%
Cc1cc(C)c2cc(C(O)c3nnnn3Cc3ccccc3)c(=O)[nH]c2c1 (stereo not drawn)	-4.7%	u	0.0%	-8.5%
COc1ccc(CN2CCN(c3ccccc3)CC2)c(C)c1C	-14.2%	x	-26.1%	7.9%
COc1ccc(C(CNC(=O)C2CCN(S(=O)(=O)c3ccc(F)cc3)CC2)N(C)C)cc1 (stereo not drawn)	3.5%	-1.8%	-23.5%	0.5%
c1coc(-c2nc3nc4ccccc4nc3n2CC2CCCO2)c1 (stereo not drawn)	-1.5%	x	50.1µM*	14.1%
CCc1nnc(NC(=O)c2nc(SCc3ccccc3F)ncc2Cl)s1	x	x	-1.8%	x
O=C(CSc1nnc(NC(=O)C2CC2)s1)Nc1ccccc1C(F)(F)F	176.2%	-3.1%	-0.1%	-0.4%
CCOc1ccccc1NC(=O)CSc1nnc(-c2ccccc2Cl)n1Cc1ccco1	2.0%	u	50.1µM*	-2.5%
COc1ccc(CNC(=O)CN(Cc2ccccc2)C(=O)CCC(=O)Nc2ccccn2)cc1	22.2%	4.8%	0.0%	0.0%
Cc1ccc(S(=O)(=O)NC(=O)Nc2ccccc2)cc1	6.57µM*	31.3%	-0.3%	1.2%
COC(=O)c1cc2oc(C)cc2n1CC(=O)Nc1ccc(C(C)C)cc1	x	x	-27.3%	x
CC1(C)CC(=O)C(CC2=C(O)CC(C)(C)CC2=O)C(=O)C1	x	x	23.5%[11.4 µM]	0.6%
COc1ccc(C(=O)NC2CCCc3ccccc32)cc1S(=O)(=O)N1CCOCC1 (stereo not drawn)	-29.8%	0.0%	3.3%	0.2%
Cc1ccc(-n2c(Cl)c(Cl)nc(Cl)c2=O)cc1	u	-24.9%	0.794µM*	-89.0%
COC(=O)[C@@]12CCCCN1[C@H](c1ccc(-c3cc(C(C)=O)cs3)c(OC)c1)[C@H]1C(=O)N(C)C(=O)[C@H]12	u	4.15µM*	-4.7%	-1.3%
CC(C)c1ccc(N(CC(=O)NCc2ccco2)C(=O)CCC(=O)Nc2ccccn2)cc1	0.738µM*	-2.9%	-23.0%	-0.6%
COCc1cc(=O)[nH]c(SCCS(=O)(=O)c2ccc(C)cc2)n1	-2.1%	2.33µM*	-6.6%	0.5%
Cc1n[nH]c(=S)n1-c1ccccc1	u	u	17.1%	1.4%
COc1ccccc1NS(=O)(=O)c1cc(NC(=S)NCCN2CCOCC2)ccc1N1CCOCC1	14.7µM*	u	0.4%	5.2%
CCCn1nc2ccccc2c1P(=N)(N1CCOCC1)N1CCOCC1	11.7µM*	11.8%	-0.3%	20.3%
C/C(=N\NC(=O)c1ccc(Br)cc1)c1cccnc1	u	63.2%	-3.2%	u
CCOC(=O)c1c(CNc2ccncc2)n(C)c2cc(Br)c(O)cc12	-0.3%	0.329µM*	24.5%	-0.6%
Cc1nn(-c2ccc(F)cc2)c(C)c1/C=C/C(=O)N1CCNC(=O)C1	u	0.0%	9.4%	5.7%
